From PubChem BioAssay
Several values for one entry are separate records, joined by “and”; a condition that tells them apart may be missing. Equal values may be shown once. Records with an inconclusive call do not appear. Activity calls are given as the source filed them. Unless noted, how the calls were made is not given here. Peptide text beside a SMILES is read from it.

How the values were obtained:
[1] = rapamycin-like changes in RPL19A-GFP expression – cell-based, S. cerevisiae, multiplex flow cytometry, primary screen (AID 1862; in the data active means percent of DMSO control GFP below about 86%;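 further: lower values mimic rapamycin by blocking the RPL19A rise seen in DMSO cells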); settings: S. cerevisiae RPL19A-GFP strain, flow cytometry fluorescence, 3 h; at 10 µM; stronger effect = lower value
[2] = TOR pathway GLN3 branch reporter MEP2-GFP changes – S. cerevisiae, multiplex flow cytometry, primary screen (AID 1867;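 active means GFP response, as percent of the DMSO control, above the screen-wide mean plus 3 SD, about 139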;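 further: median GFP channel fluorescence of barcode-gated MEP2-GFP cells measured by flow cytometry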); settings: S. cerevisiae MEP2-GFP strain, 3 h, at 10 µM, stronger effect = higher value
[3] = TOR pathway RTG branch CIT2 reporter changes – S. cerevisiae, GFP fusion, multiplex flow cytometry, primary screen (AID 1870;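 active means percent response above a set limit, the screen-wide mean plus 3 SD, cut at about 130% in these data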;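 further: barcoded CIT2-GFP strain pooled with four other GFP strains with rapamycin as positive control; median GFP fluorescence per well over plate mean of DMSO wells so 100% = DMSO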); settings: S. cerevisiae CIT2-GFP expression, 3 h, at 10 µM, stronger effect = higher value
[4] = TOR pathway LAP4-GFP level changes – S. cerevisiae, multiplex flow cytometry, primary screen (AID 1873;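 active means GFP signal, as percent of the solvent control, above the screen mean plus 3 SD, about 149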); settings: S. cerevisiae LAP4-GFP expression, 3 h, at 10 µM, stronger effect = higher value
[5] = reduced mouse 2C T cell binding to pMHC/ICAM-1 vesicles – MLPCN validation set, flow cytometry, LFA-1/ICAM-1 modulator project, pilot screen (AID 2523;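 active means response below a set limit, under 55% cells CD8-positive and vesicle-bound, and CD8 cells' 90th-percentile brightness under 279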;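 on vesicle binding response: mean PE anti-B7-1 fluorescence of CD8+ cells relative to row control; 100% = QL9-loaded vesicles with DMSO vehicle in the same plate row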); settings: 2C mouse CD8+ T cells, at 7 µM, stronger effect = lower value; double positive events: measured here: CD8+/vesicle+ event percentage
[6] = target: Integrin beta-1 (Homo sapiens) + Integrin alpha-4 (Homo sapiens) (UniProt P13612+P05556); test: alpha4beta1 integrin LIBS antibody binding reduction – U937 cells, HUTS-21 mAb, flow cytometry, validation set, VLA-4 allosteric modulator project, pilot screen (AID 2674;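 active means inhibition above 50%, about 3 SD of the validation set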;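 further: antibody binding induced by the VLA-4 ligand LDV present at three times its Kd; 0% = LDV ligand with antibody and no compound and 100% = antibody without LDV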); settings: HUTS-21 LIBS mAb binding, at 6.7 µM, stronger effect = higher value
Integrin beta-1 (Homo sapiens) + Integrin alpha-4 (Homo sapiens), sequence (P05556 whole entry, looked up): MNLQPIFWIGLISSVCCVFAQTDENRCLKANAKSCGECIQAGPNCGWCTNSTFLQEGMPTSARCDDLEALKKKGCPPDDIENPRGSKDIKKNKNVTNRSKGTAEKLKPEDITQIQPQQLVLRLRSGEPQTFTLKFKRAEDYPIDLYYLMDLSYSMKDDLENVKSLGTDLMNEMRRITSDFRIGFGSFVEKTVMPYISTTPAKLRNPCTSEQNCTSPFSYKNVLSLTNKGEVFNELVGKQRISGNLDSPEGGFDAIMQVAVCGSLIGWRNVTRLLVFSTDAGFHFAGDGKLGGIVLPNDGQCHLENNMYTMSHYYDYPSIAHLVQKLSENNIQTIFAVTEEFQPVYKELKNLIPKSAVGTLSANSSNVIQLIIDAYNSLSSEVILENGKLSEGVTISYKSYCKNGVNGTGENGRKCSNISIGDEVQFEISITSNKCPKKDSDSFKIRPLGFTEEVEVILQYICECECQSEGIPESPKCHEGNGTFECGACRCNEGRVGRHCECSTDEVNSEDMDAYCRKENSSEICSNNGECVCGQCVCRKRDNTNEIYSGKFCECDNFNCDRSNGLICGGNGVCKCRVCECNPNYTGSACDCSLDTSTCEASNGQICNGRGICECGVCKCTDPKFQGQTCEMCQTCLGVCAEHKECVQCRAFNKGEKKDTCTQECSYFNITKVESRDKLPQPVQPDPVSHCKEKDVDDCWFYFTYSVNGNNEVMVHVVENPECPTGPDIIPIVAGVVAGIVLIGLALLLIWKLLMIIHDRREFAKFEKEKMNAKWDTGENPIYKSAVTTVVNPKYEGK
Integrin beta-1 (Homo sapiens) + Integrin alpha-4 (Homo sapiens), sequence (P13612 whole entry, looked up): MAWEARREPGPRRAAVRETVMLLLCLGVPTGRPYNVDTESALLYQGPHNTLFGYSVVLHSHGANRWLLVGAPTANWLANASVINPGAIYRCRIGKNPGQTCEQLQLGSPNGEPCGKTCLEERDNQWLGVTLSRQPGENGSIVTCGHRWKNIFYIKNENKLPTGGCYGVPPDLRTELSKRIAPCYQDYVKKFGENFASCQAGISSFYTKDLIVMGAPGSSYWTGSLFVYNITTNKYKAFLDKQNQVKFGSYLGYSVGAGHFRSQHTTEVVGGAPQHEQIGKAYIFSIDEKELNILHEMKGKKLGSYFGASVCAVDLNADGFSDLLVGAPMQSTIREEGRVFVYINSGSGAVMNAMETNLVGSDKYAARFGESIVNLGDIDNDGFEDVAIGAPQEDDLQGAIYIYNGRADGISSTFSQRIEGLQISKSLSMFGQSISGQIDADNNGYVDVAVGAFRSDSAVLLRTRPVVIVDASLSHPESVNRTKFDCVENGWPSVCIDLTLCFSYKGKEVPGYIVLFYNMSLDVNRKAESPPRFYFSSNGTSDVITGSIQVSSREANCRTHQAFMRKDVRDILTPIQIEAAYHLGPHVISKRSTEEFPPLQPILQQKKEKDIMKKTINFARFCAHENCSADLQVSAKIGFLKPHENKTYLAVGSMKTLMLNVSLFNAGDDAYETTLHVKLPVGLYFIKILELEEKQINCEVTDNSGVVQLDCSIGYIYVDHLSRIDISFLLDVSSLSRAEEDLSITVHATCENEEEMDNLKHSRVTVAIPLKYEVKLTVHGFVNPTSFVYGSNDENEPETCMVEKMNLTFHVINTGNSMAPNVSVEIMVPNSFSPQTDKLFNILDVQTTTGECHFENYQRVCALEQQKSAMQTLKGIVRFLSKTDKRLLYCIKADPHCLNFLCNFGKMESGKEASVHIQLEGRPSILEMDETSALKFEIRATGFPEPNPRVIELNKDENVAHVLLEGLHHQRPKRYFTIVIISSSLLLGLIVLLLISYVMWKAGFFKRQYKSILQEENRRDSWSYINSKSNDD

[7] = calorie-restriction mimetic ROS inhibitors, yeast – validation compound set, pilot screen (AID 2706;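 active means superoxide response below 65% of plate, a cut near 3 SD across the whole screen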;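 further: yeast exposed to compound for one week at 30 degrees C before staining; 100% = mean of all compound wells on the same plate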); settings: S. cerevisiae aging, superoxide DHE fluorescence; at 10 µM; stronger effect = lower value
[8] = target: Beta-adrenergic receptor kinase 1 (Homo sapiens) (UniProt P25098); test: GRK2 binders displacing RNA aptamer, biochemical, validation, human GRK2, bead flow cytometry (AID 488806;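 active means aptamer binding inhibition above 30%, about 3 SD of noise from non-fluorescent compounds; inactive means inhibition at or below 30%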); settings: bead-bound GRK2, FAM-aptamer displacement, at 10 µM, stronger effect = higher value
Beta-adrenergic receptor kinase 1 (Homo sapiens), sequence (P25098 whole entry, looked up): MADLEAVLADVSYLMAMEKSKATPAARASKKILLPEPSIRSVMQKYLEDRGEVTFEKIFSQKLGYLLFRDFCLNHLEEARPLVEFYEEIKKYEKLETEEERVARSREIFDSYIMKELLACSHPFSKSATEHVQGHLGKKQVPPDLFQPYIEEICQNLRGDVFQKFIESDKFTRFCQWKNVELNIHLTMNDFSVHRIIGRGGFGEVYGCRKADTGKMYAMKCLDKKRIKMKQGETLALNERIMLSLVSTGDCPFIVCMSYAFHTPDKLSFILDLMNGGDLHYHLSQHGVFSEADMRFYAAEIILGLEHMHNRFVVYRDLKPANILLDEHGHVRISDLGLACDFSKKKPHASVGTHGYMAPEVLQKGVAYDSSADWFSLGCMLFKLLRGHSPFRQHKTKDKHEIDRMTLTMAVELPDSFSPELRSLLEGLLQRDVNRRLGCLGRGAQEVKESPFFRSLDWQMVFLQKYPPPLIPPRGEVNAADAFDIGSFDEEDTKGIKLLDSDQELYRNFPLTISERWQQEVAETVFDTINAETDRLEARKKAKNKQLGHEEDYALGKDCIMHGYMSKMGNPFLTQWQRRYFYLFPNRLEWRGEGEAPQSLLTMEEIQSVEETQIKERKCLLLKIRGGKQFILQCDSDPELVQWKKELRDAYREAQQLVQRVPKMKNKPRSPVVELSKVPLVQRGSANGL

[9] = target: AP-2 complex subunit beta (Homo sapiens) (UniProt P63010); test: beta-arrestin/AP2 interaction blockers – biochemical, validation set, GST-AP2 beads, flow cytometry, pilot screen (AID 504541;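 active means inhibition above 54%, about 3 SD of non-fluorescent compounds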;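 further: AP2 carries R879A mutation and is captured from E. coli lysate; bead-bound FITC arrestin peptide fluorescence measuring arrestin peptide binding to AP2; 0% = DMSO wells and 100% = excess unlabeled arrestin peptide control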); settings: FITC arrestin peptide, at 10 µM, stronger effect = higher value
[10] = cytosolic pH regulators acting via V-ATPase – S. cerevisiae, pHLuorin, HTS validation (AID 504600; in the data active means response above about 15%;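 further: plate controls were DMSO for no effect and reference compound for full effect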); settings: V-ATPase proton transport, at 10 µM, stronger effect = higher value
[11] = tested on: anti-desmoglein-3 scFv antibody binding to human DSG3; test: blockers of pathogenic pemphigus antibody–desmoglein-3 binding – biochemical, validation compound set, bead-based, flow cytometry, pilot screen (AID 588368;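 active means binding below the plate cutoff, the plate median minus 3 SD, with a reading above zero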;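 further: signal is the median channel fluorescence of bead-bound GFP antibody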); settings: Protein G beads, DSG3-Fc, scFv-GFP binding, at 10 µM, stronger effect = lower value
[12] = tested on: Botulinum neurotoxin type F light chain protease (Clostridium botulinum); test: Clostridium botulinum type F light chain protease inhibitors, microsphere substrate cleavage, validation (AID 588459); settings: multiplex microsphere protease substrate cleavage assay, flow cytometry; at 10 µM; stronger effect = higher value
[13] = target: Botulinum neurotoxin type A (Clostridium botulinum) (UniProt P0DPI0); test: BoNT/A light chain protease inhibitors, biochemical, multiplex microsphere flow cytometry, validation set (AID 588460); settings: at 10 µM, stronger effect = higher value
Botulinum neurotoxin type A (Clostridium botulinum), sequence (P0DPI0 whole entry, looked up): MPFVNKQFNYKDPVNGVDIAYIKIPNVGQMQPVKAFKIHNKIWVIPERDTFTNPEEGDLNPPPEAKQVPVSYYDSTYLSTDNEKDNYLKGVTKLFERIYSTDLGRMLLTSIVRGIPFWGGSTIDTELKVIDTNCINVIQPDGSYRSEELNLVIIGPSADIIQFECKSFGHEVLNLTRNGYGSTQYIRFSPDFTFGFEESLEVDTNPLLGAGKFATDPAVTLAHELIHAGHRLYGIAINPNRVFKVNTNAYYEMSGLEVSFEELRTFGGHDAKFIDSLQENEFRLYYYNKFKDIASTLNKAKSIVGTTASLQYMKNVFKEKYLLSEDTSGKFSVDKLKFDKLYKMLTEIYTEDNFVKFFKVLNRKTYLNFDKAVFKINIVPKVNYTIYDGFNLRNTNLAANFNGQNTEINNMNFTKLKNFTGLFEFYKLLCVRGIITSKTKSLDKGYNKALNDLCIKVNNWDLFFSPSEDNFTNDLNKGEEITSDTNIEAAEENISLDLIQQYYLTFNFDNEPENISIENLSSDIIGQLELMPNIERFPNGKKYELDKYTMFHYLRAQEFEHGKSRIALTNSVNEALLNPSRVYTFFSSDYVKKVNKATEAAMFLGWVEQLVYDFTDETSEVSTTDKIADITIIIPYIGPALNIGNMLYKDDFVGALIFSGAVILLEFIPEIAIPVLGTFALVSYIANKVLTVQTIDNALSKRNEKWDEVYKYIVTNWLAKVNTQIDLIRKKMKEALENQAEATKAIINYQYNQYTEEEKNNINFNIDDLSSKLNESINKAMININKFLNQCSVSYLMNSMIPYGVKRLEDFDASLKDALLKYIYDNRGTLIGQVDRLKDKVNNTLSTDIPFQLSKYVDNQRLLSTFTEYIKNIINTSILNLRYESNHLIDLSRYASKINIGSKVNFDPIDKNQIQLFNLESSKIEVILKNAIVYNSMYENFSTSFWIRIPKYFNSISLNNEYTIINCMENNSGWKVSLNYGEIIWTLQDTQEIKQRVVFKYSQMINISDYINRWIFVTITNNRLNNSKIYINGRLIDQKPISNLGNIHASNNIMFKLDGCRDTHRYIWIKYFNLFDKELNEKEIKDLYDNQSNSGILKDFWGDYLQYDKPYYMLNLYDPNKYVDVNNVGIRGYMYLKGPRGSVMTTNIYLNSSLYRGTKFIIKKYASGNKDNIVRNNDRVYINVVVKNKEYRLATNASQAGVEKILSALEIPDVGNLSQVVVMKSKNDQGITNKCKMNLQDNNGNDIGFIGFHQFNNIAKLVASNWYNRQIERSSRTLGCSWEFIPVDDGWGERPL

[14] = target: Lethal factor (Bacillus anthracis) (UniProt P15917); test: Bacillus anthracis lethal factor inhibition, microsphere flow cytometry protease assay, validation at 10 µM (AID 588461); settings: multiplex microsphere protease cleavage assay, stronger effect = higher value
Lethal factor (Bacillus anthracis), sequence (P15917 whole entry, looked up): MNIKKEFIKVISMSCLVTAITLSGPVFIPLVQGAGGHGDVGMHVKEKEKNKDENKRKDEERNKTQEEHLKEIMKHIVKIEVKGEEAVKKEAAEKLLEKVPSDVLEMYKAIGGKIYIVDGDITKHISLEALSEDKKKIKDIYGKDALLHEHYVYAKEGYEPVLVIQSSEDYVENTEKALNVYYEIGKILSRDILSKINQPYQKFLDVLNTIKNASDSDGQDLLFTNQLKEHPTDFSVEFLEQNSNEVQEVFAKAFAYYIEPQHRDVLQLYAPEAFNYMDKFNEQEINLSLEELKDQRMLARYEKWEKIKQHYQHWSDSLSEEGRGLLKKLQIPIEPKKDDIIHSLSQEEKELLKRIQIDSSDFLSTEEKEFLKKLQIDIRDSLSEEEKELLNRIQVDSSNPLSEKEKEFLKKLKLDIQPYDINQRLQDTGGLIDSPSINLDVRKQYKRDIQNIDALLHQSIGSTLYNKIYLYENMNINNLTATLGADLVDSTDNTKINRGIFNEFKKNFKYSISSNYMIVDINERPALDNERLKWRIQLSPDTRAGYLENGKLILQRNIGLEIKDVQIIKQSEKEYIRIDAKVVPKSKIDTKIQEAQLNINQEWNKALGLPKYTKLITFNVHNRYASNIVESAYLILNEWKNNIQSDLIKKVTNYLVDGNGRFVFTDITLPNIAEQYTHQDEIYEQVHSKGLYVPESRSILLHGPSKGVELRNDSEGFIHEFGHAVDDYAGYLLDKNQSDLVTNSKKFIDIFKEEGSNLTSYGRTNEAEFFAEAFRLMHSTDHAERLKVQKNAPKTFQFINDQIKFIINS

[15] = Nile Red efflux blockade in pump-expressing yeast – validation compound set, multiplex, phenotypic, pilot screen (AID 588506;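 active means efflux inhibition above 0.42, the validation set average plus 4 SD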;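 further: Nile Red retained in cells so higher fluorescence means more efflux inhibition; 0 = negative control wells and 1 = enniatin B 25 µM full block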); settings: S. cerevisiae pump-expressing triplex, Nile Red efflux flow cytometry; at 10 µM; stronger effect = higher value
[16] = target: ATP-binding cassette sub-family B member 6 (Homo sapiens) (UniProt Q9NP58); test: blockers of ABCB6-driven porphyrin uptake – K562-ABCB6 cells, flow cytometry, validation set, pilot screen (AID 588550;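 active means inhibition above the screen-wide mean plus 3 SD, about 51%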;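 further: 0% = DMSO wells and 100% = benzethonium chloride 70 µM positive control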); settings: K562-ABCB6 porphyrin accumulation, 1 h, at 10 µM, stronger effect = higher value
[17] = AML differentiation inducers, ER-HoxA9 marrow cells – cell-based, GFP/MAC1 double positive, flow cytometry, validation set, primary screen (AID 588685;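 active means differentiation response of at least 50%, scaled between solvent and reference control, from cells with both markers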;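 further: compound exposure lasts four days before antibody staining and flow analysis; 0% = DMSO wells and 100% = 5 µM fulvestrant positive control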); settings: stronger effect = higher value

SMILES	percent of DMSO control GFP [1]	GFP response vs DMSO [2]	percent response of DMSO control [3]	GFP response vs DMSO [4]	double positive events [5]	vesicle binding response [5]	inhibition [6]	superoxide response (% of plate) [7]	aptamer binding inhibition [8]	inhibition [9]	response [10]	binding (% of control) [11]	inhibition [12]	inhibition [13]	inhibition [14]	efflux inhibition (fraction of control) [15]	inhibition [16]	differentiation response [17]
[N-]=[N+]=NC1C[C@H](n2ccc(=O)[nH]c2=O)O[C@@H]1CO (stereo partly specified)	101% (inactive)	99.9% (inactive)	106% (inactive)	101% (inactive)	56.5%	185% (inactive)	9.09% (inactive)	97.1% (inactive)	-2% (inactive)	42% (inactive)	-3.04% (inactive)	97.7% (inactive)	0.8% (inactive)	-1.5% (inactive)	-5.9% (inactive)	0.03 (inactive)	6% (inactive)	-21.2% (inactive)
COc1ccc(Cc2nccc3cc(OC)c(OC)cc23)cc1OC	101% (inactive)	96.7% (inactive)	94.9% (inactive)	98.7% (inactive)	59.9%	146% (inactive)	–	96% (inactive)	4% (inactive)	-1.6% (inactive)	-0.83% (inactive)	108% (inactive)	1.7% (inactive)	0.2% (inactive)	3.7% (inactive)	0.49 (active)	4% (inactive)	6.49% (inactive)
C[N+]1(C)[C@@H]2CC(OC(=O)[C@H](CO)c3ccccc3)C[C@H]1[C@@H]1O[C@@H]12 (stereo partly specified)	97.8% (inactive) and 102% (inactive)	104% (inactive) and 114% (inactive)	99.7% (inactive) and 92% (inactive)	94.8% (inactive) and 112% (inactive)	62.3% and 61.3%	109% (inactive) and 5740% (inactive)	12.3% (inactive) and -9.98% (inactive)	103% (inactive) and 114% (inactive)	-1% (inactive) and 1% (inactive)	5.6% (inactive) and -2.35% (inactive)	3.4% (inactive) and -1.88% (inactive)	99.6% (inactive) and 101% (inactive)	-3.5% (inactive) and 1.5% (inactive)	-1.8% (inactive) and 0.7% (inactive)	-5.6% (inactive) and 13.1% (inactive)	–	-8% (inactive) and 5% (inactive)	-6.03% (inactive) and -15.2% (inactive)
Cc1cccc(C)c1NC1=NCCCS1	94.7% (inactive)	104% (inactive)	94.9% (inactive)	91.3% (inactive)	62.8%	180% (inactive)	13.8% (inactive)	97.2% (inactive)	2% (inactive)	15.3% (inactive)	1.52% (inactive)	102% (inactive)	-2.3% (inactive)	-0.6% (inactive)	1.9% (inactive)	0.18 (inactive)	5% (inactive)	-9.89% (inactive)
O=c1[nH]c2ccccc2n1CCCN1CCC(n2c(=O)[nH]c3cc(Cl)ccc32)CC1	99.1% (inactive)	109% (inactive)	91% (inactive)	112% (inactive)	55.1%	240% (inactive)	-4.52% (inactive)	114% (inactive)	1% (inactive)	-6.83% (inactive)	-0.17% (inactive)	101% (inactive)	–	1.3% (inactive)	-2.2% (inactive)	-0.1 (inactive)	2% (inactive)	-34.4% (inactive)
C[C@@H]1O[C@@H](O[C@H]2C[C@@H](O)[C@]3(CO)[C@H]4[C@H](O)C[C@]5(C)[C@@H](C6=CC(=O)OC6)CC[C@]5(O)[C@@H]4CC[C@]3(O)C2)[C@H](O)[C@H](O)[C@H]1O	108% (inactive)	104% (inactive)	102% (inactive)	107% (inactive)	69%	183% (inactive)	1.44% (inactive)	103% (inactive)	7% (inactive)	-1.72% (inactive)	0.97% (inactive)	101% (inactive)	0.6% (inactive)	-0.5% (inactive)	0.4% (inactive)	–	4% (inactive)	1.91% (inactive)
O=C1CC[C@@]2(O)[C@H]3Cc4ccc(O)c5c4[C@@]2(CCN3CC2CC2)[C@H]1O5	98.3% (inactive)	126% (inactive)	96.6% (inactive)	84.7% (inactive)	63.4%	207% (inactive)	1.61% (inactive)	95.9% (inactive)	2% (inactive)	-0.81% (inactive)	1.19% (inactive)	107% (inactive)	–	–	–	-0.02 (inactive)	14% (inactive)	-3.28% (inactive)
Cc1cc(Cl)ccc1OC(C)C(=O)O (stereo unspecified)	97.9% (inactive)	108% (inactive)	111% (inactive)	74.8% (inactive)	58.2%	208% (inactive)	-6.15% (inactive)	135% (inactive)	-5% (inactive)	0.4% (inactive)	3.15% (inactive)	105% (inactive)	3.9% (inactive)	0.5% (inactive)	–	0.37 (inactive)	9% (inactive)	7.37% (inactive)
NCCc1c[nH]c2ccc(F)cc12	98.2% (inactive)	103% (inactive)	107% (inactive)	106% (inactive)	59.2%	77.4% (inactive)	18.3% (inactive)	93.9% (inactive)	-1% (inactive)	–	6.8% (inactive)	104% (inactive)	-3.3% (inactive)	-0.7% (inactive)	-4.9% (inactive)	-0.44 (inactive)	2% (inactive)	5.73% (inactive)
NCC1(c2ccc3c(c2)OCCO3)CCCC1	98.3% (inactive)	101% (inactive)	97.9% (inactive)	89.3% (inactive)	60.7%	107% (inactive)	-51.5% (inactive)	101% (inactive)	1% (inactive)	6.32% (inactive)	-0.06% (inactive)	98.8% (inactive)	0.5% (inactive)	-0.6% (inactive)	0.5% (inactive)	0.06 (inactive)	6% (inactive)	1.41% (inactive)
CC(C)(C)NCC(O)c1cc(Cl)c(N)c(Cl)c1 (stereo unspecified)	104% (inactive)	102% (inactive)	97.6% (inactive)	99.1% (inactive)	60.7%	138% (inactive)	-21.2% (inactive)	94.5% (inactive)	-1% (inactive)	-12.6% (inactive)	1.54% (inactive)	112% (inactive)	2.9% (inactive)	2.2% (inactive)	6.8% (inactive)	-0.28 (inactive)	2% (inactive)	17.4% (inactive)
CC(C)C[C@H](NC(=O)[C@@H]1CCCN1C(=O)[C@@H](N)Cc1ccc(O)cc1)C(=O)NCC(N)=O (H-YPLG-NH2)	108% (inactive)	101% (inactive)	110% (inactive)	89.3% (inactive)	63.1%	186% (inactive)	0.69% (inactive)	95.5% (inactive)	1% (inactive)	2.65% (inactive)	-0.2% (inactive)	101% (inactive)	-4.4% (inactive)	-0.2% (inactive)	1% (inactive)	-0.09 (inactive)	7% (inactive)	-9.89% (inactive)
CC(C)[C@H]1C(=O)N2CCC[C@H]2[C@]2(O)O[C@](NC(=O)[C@@H]3C=C4c5cccc6[nH]cc(c56)C[C@H]4N(C)C3)(C(C)C)C(=O)N12	99% (inactive)	108% (inactive)	102% (inactive)	123% (inactive)	59.8%	192% (inactive)	–	38.3% (active)	8% (inactive)	3.83% (inactive)	-7.73% (inactive)	105% (inactive)	-15.7% (inactive)	-5% (inactive)	-64.2% (inactive)	0.25 (inactive)	-96% (inactive)	-2.03% (inactive)
O=C(O)CCCc1ccc(N(CCCl)CCCl)cc1	101% (inactive)	103% (inactive)	98.8% (inactive)	97.4% (inactive)	63.4%	148% (inactive)	23.1% (inactive)	93.9% (inactive)	4% (inactive)	1.29% (inactive)	-5.67% (inactive)	105% (inactive)	-4% (inactive)	-2.1% (inactive)	-3.4% (inactive)	0.48 (active)	8% (inactive)	17.6% (inactive)
CN(C)[C@@H]1C(=O)C(C(N)=O)=C(O)[C@@]2(O)C(=O)C3=C(O)c4c(O)cccc4[C@@](C)(O)[C@H]3[C@H](O)[C@@H]12	102% (inactive)	98.9% (inactive)	105% (inactive)	97.4% (inactive)	56.9%	155% (inactive)	6.29% (inactive)	99.8% (inactive)	26% (inactive)	34.2% (inactive)	4.02% (inactive)	87.9% (inactive)	-9.4% (inactive)	-5.3% (inactive)	-12.6% (inactive)	-0.31 (inactive)	3% (inactive)	-18% (inactive)
CCN(CC)CCOC(=O)C(O)(c1ccccc1)c1ccccc1	102% (inactive)	108% (inactive)	96.5% (inactive)	92.6% (inactive)	62%	152% (inactive)	2.93% (inactive)	90.4% (inactive)	2% (inactive)	0.48% (inactive)	-1.11% (inactive)	108% (inactive)	-2% (inactive)	-0.9% (inactive)	-5.6% (inactive)	-0.095 (inactive)	-101% (inactive)	7.13% (inactive)
CCNC(=S)N(C)CCc1cc2c(c(OC)c1C=C1C(=O)N(C)C(=O)N(C)C1=O)OCO2	98.1% (inactive)	95.9% (inactive)	91% (inactive)	96.4% (inactive)	62.5%	168% (inactive)	15.6% (inactive)	89.1% (inactive)	4% (inactive)	27.6% (inactive)	-7.44% (inactive)	100% (inactive)	1.8% (inactive)	1.4% (inactive)	1.3% (inactive)	-0.16 (inactive)	-16% (inactive)	6.26% (inactive)
